Data as given in publication PMC7862700, “An all-to-all approach to the identification of sequence-specific readers for epigenetic DNA modifications on cytosine”.

Columns and labels:
Experiment in all cases: DAPPL (digital affinity profiling via proximity ligation, sequencing); 10 mM Tris-HCl pH 7.5, 50 mM NaCl, 1 mM DTT, 4% glycerol, room temperature, 30 min; GST-TFs on glutathione beads, 16-mer random dsDNA library, 0.1% formaldehyde crosslink after washing; high values mean tight binding
Settings in all cases: protein: recombinant; tags: N-terminal GST; dsDNA, one strand shown
ERF = biological target: T1, ERF (Homo sapiens, UniProt P50548 1-548)
T1 sequence: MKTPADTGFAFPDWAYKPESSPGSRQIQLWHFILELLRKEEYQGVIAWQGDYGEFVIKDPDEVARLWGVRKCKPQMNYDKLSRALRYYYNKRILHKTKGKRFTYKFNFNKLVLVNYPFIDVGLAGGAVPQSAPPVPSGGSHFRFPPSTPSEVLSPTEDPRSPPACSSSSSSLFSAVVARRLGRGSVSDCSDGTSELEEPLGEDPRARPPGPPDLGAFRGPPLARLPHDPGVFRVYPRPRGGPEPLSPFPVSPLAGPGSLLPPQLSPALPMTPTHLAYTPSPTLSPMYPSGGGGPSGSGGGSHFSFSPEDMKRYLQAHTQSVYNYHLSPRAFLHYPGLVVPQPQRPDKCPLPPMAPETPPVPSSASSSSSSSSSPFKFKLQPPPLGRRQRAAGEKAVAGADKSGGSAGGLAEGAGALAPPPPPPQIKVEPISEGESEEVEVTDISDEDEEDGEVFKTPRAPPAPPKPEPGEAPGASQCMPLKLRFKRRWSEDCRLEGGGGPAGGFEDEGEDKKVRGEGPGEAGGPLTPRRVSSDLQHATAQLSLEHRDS
In short: (§1)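 Binding signal is defined as a hexamer's read frequency for one factor over its frequency for the tag-only sample. To obtain reads, GST-fused human transcription factors were expressed in yeast, captured on glutathione beads, barcoded with DNA and pooled with that sample. Pools met 200 nmole of a 16-mer random double-stranded DNA library in Tris/NaCl/DTT/glycerol buffer for 30 min at room temperature before washing, 0.1% formaldehyde crosslinking, proximity ligation (BsaI/T4 ligase, 1 h, 37 °C), PCR and Illumina NextSeq500 sequencing.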

ETV3L = biological target: T2, ETV3L (Homo sapiens, UniProt Q6ZN32 1-361)
T2 sequence: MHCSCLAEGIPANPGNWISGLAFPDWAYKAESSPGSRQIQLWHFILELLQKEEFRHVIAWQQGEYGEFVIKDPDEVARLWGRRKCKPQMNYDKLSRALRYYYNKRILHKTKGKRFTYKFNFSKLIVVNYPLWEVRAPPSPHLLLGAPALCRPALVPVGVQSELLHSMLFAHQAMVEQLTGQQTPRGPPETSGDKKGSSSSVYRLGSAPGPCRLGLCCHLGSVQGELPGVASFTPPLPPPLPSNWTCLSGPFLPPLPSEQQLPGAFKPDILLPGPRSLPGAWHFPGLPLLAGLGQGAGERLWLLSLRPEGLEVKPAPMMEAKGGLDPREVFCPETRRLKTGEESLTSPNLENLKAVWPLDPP
In short: as §1

ETS2 = biological target: T3, ETS2 (Homo sapiens, UniProt P15036 1-469)
T3 sequence: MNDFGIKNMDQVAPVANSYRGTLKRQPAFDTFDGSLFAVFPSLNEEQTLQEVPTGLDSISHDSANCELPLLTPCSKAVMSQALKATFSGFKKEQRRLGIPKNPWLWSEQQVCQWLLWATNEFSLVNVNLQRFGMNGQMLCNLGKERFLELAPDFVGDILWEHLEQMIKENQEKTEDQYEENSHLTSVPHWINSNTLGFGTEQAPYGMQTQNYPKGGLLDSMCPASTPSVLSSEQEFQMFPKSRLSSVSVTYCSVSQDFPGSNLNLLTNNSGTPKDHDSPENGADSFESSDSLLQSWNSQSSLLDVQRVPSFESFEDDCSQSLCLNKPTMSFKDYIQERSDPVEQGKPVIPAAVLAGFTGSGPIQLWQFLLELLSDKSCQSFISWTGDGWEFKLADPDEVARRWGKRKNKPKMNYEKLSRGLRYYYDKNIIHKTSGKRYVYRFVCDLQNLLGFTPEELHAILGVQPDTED
In short: as §1

SPDEF = biological target: T4, SPDEF (Homo sapiens, UniProt O95238 1-335)
T4 sequence: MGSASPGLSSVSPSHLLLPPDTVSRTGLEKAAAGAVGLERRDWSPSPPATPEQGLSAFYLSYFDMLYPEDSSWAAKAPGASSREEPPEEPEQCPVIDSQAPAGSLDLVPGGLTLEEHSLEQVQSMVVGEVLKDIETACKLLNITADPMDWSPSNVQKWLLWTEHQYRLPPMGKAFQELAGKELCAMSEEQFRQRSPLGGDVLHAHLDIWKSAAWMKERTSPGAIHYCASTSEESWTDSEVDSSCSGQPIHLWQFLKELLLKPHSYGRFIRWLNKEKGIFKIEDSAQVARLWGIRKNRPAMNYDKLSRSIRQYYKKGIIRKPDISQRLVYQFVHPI
In short: as §1

ETV7 = biological target: T5, ETV7 (Homo sapiens, UniProt Q9Y603 1-341)
T5 sequence: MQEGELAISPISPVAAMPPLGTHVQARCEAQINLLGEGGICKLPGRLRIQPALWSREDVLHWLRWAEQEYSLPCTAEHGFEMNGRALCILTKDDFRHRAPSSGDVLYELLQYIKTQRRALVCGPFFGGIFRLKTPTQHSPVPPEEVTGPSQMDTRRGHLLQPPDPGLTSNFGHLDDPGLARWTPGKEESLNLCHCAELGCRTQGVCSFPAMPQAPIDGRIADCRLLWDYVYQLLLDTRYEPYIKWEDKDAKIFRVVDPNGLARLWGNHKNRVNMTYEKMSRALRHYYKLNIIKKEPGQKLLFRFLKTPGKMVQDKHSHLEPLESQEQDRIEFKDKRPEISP
In short: as §1

ELF5 = biological target: T6, ELF5 (Homo sapiens, UniProt Q9UKW6-2 1-255)
T6 sequence: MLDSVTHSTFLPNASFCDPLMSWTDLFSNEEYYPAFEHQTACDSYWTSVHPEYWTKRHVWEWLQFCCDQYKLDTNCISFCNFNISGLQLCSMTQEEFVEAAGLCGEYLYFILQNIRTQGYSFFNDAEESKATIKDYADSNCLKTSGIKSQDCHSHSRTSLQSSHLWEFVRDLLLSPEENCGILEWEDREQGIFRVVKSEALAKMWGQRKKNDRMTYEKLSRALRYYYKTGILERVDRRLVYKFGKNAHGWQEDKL
In short: as §1

ETV3 = biological target: T7, ETV3 (Homo sapiens, UniProt P41162-2 1-143)
T7 sequence: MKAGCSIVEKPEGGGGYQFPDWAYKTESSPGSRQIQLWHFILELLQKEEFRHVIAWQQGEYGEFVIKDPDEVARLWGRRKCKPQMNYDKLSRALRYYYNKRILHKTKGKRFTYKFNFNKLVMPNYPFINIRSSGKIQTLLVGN
In short: as §1

ETV6 = ETV6 (Homo sapiens, UniProt P41212 1-452)
In short: as §1

Sequence of ETV6 (P41212 whole entry): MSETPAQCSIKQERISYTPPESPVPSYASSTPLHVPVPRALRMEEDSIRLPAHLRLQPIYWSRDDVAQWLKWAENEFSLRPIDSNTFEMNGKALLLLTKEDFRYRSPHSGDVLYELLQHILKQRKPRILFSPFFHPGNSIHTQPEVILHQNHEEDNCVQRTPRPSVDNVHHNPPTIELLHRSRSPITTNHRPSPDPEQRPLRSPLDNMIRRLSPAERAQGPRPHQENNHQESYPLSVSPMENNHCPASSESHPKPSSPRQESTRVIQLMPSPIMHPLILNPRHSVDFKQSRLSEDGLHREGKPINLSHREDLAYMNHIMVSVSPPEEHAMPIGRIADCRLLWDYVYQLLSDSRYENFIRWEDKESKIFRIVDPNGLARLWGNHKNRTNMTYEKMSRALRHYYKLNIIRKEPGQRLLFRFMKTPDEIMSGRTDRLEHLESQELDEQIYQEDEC

Sequence	binding signal (ERF)	binding signal (ETV3L)	binding signal (ETS2)	binding signal (SPDEF)	binding signal (ETV7)	binding signal (ELF5)	binding signal (ETV3)	binding signal (ETV6)
ATGACA	1.31 fold enrichment (6-mer frequency, TF over GST control)	1.28 fold enrichment (6-mer frequency, TF over GST control)	1.33 fold enrichment (6-mer frequency, TF over GST control)	1.31 fold enrichment (6-mer frequency, TF over GST control)	1.44 fold enrichment (6-mer frequency, TF over GST control)	1.24 fold enrichment (6-mer frequency, TF over GST control)	1.39 fold enrichment (6-mer frequency, TF over GST control)	1.34 fold enrichment (6-mer frequency, TF over GST control)
TTTATC	1.19 fold enrichment (6-mer frequency, TF over GST control)	1.35 fold enrichment (6-mer frequency, TF over GST control)	1.26 fold enrichment (6-mer frequency, TF over GST control)	1.25 fold enrichment (6-mer frequency, TF over GST control)	1.22 fold enrichment (6-mer frequency, TF over GST control)	1.26 fold enrichment (6-mer frequency, TF over GST control)	1.29 fold enrichment (6-mer frequency, TF over GST control)	1.24 fold enrichment (6-mer frequency, TF over GST control)
TCCCAT	1.4 fold enrichment (6-mer frequency, TF over GST control)	1.38 fold enrichment (6-mer frequency, TF over GST control)	1.4 fold enrichment (6-mer frequency, TF over GST control)	1.23 fold enrichment (6-mer frequency, TF over GST control)	1.28 fold enrichment (6-mer frequency, TF over GST control)	1.44 fold enrichment (6-mer frequency, TF over GST control)	1.32 fold enrichment (6-mer frequency, TF over GST control)	1.37 fold enrichment (6-mer frequency, TF over GST control)
TTCCTG	1.87 fold enrichment (6-mer frequency, TF over GST control)	2.35 fold enrichment (6-mer frequency, TF over GST control)	2.4 fold enrichment (6-mer frequency, TF over GST control)	2.25 fold enrichment (6-mer frequency, TF over GST control)	2.03 fold enrichment (6-mer frequency, TF over GST control)	3.79 fold enrichment (6-mer frequency, TF over GST control)	2.66 fold enrichment (6-mer frequency, TF over GST control)	2.57 fold enrichment (6-mer frequency, TF over GST control)
TACTAT	1.38 fold enrichment (6-mer frequency, TF over GST control)	1.25 fold enrichment (6-mer frequency, TF over GST control)	1.37 fold enrichment (6-mer frequency, TF over GST control)	1.37 fold enrichment (6-mer frequency, TF over GST control)	1.35 fold enrichment (6-mer frequency, TF over GST control)	1.27 fold enrichment (6-mer frequency, TF over GST control)	1.36 fold enrichment (6-mer frequency, TF over GST control)	1.39 fold enrichment (6-mer frequency, TF over GST control)
TCCTAA	1.55 fold enrichment (6-mer frequency, TF over GST control)	1.36 fold enrichment (6-mer frequency, TF over GST control)	1.49 fold enrichment (6-mer frequency, TF over GST control)	1.6 fold enrichment (6-mer frequency, TF over GST control)	1.48 fold enrichment (6-mer frequency, TF over GST control)	1.5 fold enrichment (6-mer frequency, TF over GST control)	1.45 fold enrichment (6-mer frequency, TF over GST control)	1.55 fold enrichment (6-mer frequency, TF over GST control)
CTGAAT	1.47 fold enrichment (6-mer frequency, TF over GST control)	1.32 fold enrichment (6-mer frequency, TF over GST control)	1.32 fold enrichment (6-mer frequency, TF over GST control)	1.53 fold enrichment (6-mer frequency, TF over GST control)	1.17 fold enrichment (6-mer frequency, TF over GST control)	1.18 fold enrichment (6-mer frequency, TF over GST control)	1.29 fold enrichment (6-mer frequency, TF over GST control)	1.22 fold enrichment (6-mer frequency, TF over GST control)
ATGCTA	1.26 fold enrichment (6-mer frequency, TF over GST control)	1.37 fold enrichment (6-mer frequency, TF over GST control)	1.25 fold enrichment (6-mer frequency, TF over GST control)	1.23 fold enrichment (6-mer frequency, TF over GST control)	1.3 fold enrichment (6-mer frequency, TF over GST control)	1.28 fold enrichment (6-mer frequency, TF over GST control)	1.28 fold enrichment (6-mer frequency, TF over GST control)	1.27 fold enrichment (6-mer frequency, TF over GST control)
TTGTGC	1.31 fold enrichment (6-mer frequency, TF over GST control)	1.12 fold enrichment (6-mer frequency, TF over GST control)	1.17 fold enrichment (6-mer frequency, TF over GST control)	1.15 fold enrichment (6-mer frequency, TF over GST control)	1.08 fold enrichment (6-mer frequency, TF over GST control)	1.23 fold enrichment (6-mer frequency, TF over GST control)	1.15 fold enrichment (6-mer frequency, TF over GST control)	1.23 fold enrichment (6-mer frequency, TF over GST control)
TCTGCT	1.52 fold enrichment (6-mer frequency, TF over GST control)	1.28 fold enrichment (6-mer frequency, TF over GST control)	1.29 fold enrichment (6-mer frequency, TF over GST control)	1.21 fold enrichment (6-mer frequency, TF over GST control)	1.14 fold enrichment (6-mer frequency, TF over GST control)	1.2 fold enrichment (6-mer frequency, TF over GST control)	1.32 fold enrichment (6-mer frequency, TF over GST control)	1.18 fold enrichment (6-mer frequency, TF over GST control)
ACGAAT	1.17 fold enrichment (6-mer frequency, TF over GST control)	1.15 fold enrichment (6-mer frequency, TF over GST control)	1.1 fold enrichment (6-mer frequency, TF over GST control)	1.13 fold enrichment (6-mer frequency, TF over GST control)	1.23 fold enrichment (6-mer frequency, TF over GST control)	1.11 fold enrichment (6-mer frequency, TF over GST control)	1.11 fold enrichment (6-mer frequency, TF over GST control)	1.11 fold enrichment (6-mer frequency, TF over GST control)
TCTCCT	1.34 fold enrichment (6-mer frequency, TF over GST control)	1.73 fold enrichment (6-mer frequency, TF over GST control)	1.52 fold enrichment (6-mer frequency, TF over GST control)	1.32 fold enrichment (6-mer frequency, TF over GST control)	1.46 fold enrichment (6-mer frequency, TF over GST control)	1.41 fold enrichment (6-mer frequency, TF over GST control)	1.41 fold enrichment (6-mer frequency, TF over GST control)	1.44 fold enrichment (6-mer frequency, TF over GST control)
